{
  "source": "PubChem BioAssay",
  "data": [
    {"assay": "blood-stage malaria parasite viability loss – strain 3D7, DAPI fluorescence, 100 nL, primary screen (AID 1184);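 note: parasites grown inside human red blood cells in medium with human serum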", "conditions": "P. falciparum 3D7 growth, 3 d, higher = more signal", "values": [
      {"compound": "C=C[C@H](COC(C)=O)N(Cc1ccc(OC(C)=O)c(OC)c1)S(=O)(=O)c1ccc(Br)cc1", "z-score": 0.371},
      {"compound": "CCCC[C@H]1OB(O)C[C@H]2C1=C(C)C[C@H]1C(=O)N(Cc3ccccc3)C(=O)[C@H]12", "z-score": 0.508},
      {"compound": "C=C[C@@H](COC(C)=O)N(Cc1ccc([N+](=O)[O-])cc1)S(=O)(=O)c1ccc(Br)cc1", "z-score": 0.242},
      {"compound": "Cc1ccc(S[C@]2(C(=O)NCC(C)C)CC(=O)N(Cc3ccccc3Cl)[C@@H]2c2ccc(CO)cc2)cc1", "z-score": 0.423},
      {"compound": "COCCOC(=O)N1C(=O)[C@@]2(c3cc(C#CCCO)ccc31)[C@H](c1ccccc1OCCO)N1[C@H](c3ccccc3)[C@H](c3ccccc3)OC(=O)[C@H]1[C@@H]2C(=O)N1CCN(c2ncccn2)CC1", "z-score": -1.89},
      {"compound": "COCCCNC(=O)[C@@]1(c2ccc([N+](=O)[O-])cc2)CC(=O)N(CC23CC4CC(CC(C4)C2)C3)[C@@H]1c1ccc(CO)cc1", "z-score": -0.0493},
      {"compound": "Cc1cc(C)c(C(O)C2C=CC3C(=O)N(C)C(=O)C3N2Nc2ccccc2)c(C)c1", "note": "(stereo unspecified)", "z-score": 0.642},
      {"compound": "CCCNC(=O)[C@@H]1c2ccccc2C(=O)N(Cc2ccccc2)[C@H]1c1ccc(CO)cc1", "z-score": -1.62},
      {"compound": "COc1ccc([Si](C)(C)[C@H]2[C@H](CC(=O)N(CCO)Cc3ccccc3)O[C@@]3(C(=O)N(Cc4cccc(N5CCC5=O)c4)c4ccccc43)[C@@H]2C)cc1", "z-score": -2.84},
      {"compound": "COc1ccc([Si](C)(C)[C@@H]2[C@@H](CCn3cc([C@H](O)c4ccccc4)nn3)O[C@]3(C(=O)N(Cc4ccc(N5C(=O)c6cccc7cccc5c67)cc4)c4ccccc43)[C@H]2C)cc1", "z-score": -2.8},
      {"compound": "CCN(CC)c1ccc(N2CC=CC34O[C@@H]5C=CCCOC(=O)C5[C@H]3C(=O)N(CCCCCO)[C@@H]4C2=O)cc1", "note": "(stereo partly specified)", "z-score": 0.315},
      {"compound": "COCCOC(=O)N1C(=O)[C@@]2(c3cc(C#CCC(C(=O)OC)C(=O)OC)ccc31)[C@H](c1ccccc1OCCO)N1[C@H](c3ccccc3)[C@H](c3ccccc3)OC(=O)[C@H]1[C@@H]2C(N)=O", "z-score": -2.07},
      {"compound": "COc1ccc(C(O)C2C=CC3C(=O)N(c4ccccc4)C(=O)C3N2Nc2ccc([N+](=O)[O-])cc2)cc1OCc1ccccc1", "note": "(stereo unspecified)", "z-score": -0.303},
      {"compound": "O=C1OCC=C[C@H]2OC34C=CCN(c5ccc6ccccc6c5)C(=O)[C@H]3N(CCCO)C(=O)[C@@H]4[C@@H]12", "note": "(stereo partly specified)", "z-score": -1.94},
      {"compound": "COCCOC(=O)N1C(=O)[C@@]2(c3cc(C#CCNC(N)=O)ccc31)[C@H](C(=O)N1CCc3cc(OC)c(OC)cc3C1)[C@H]1C(=O)O[C@H](c3ccccc3)[C@H](c3ccccc3)N1[C@@H]2c1ccc(OCCO)cc1", "z-score": -1.3},
      {"compound": "O=C(OCCF)C1=CCC(c2cccc(Cl)c2)O1", "note": "(stereo unspecified)", "z-score": 0.65},
      {"compound": "CCC[C@@H]1C=C(C(=O)O)[C@H](c2ccc(C)cc2)N1S(=O)(=O)c1ccc(C)cc1", "z-score": 0.977},
      {"compound": "COc1ccc(C#Cc2ccc3c(c2)[C@]2(C(=O)N3)[C@H](C(=O)NC[C@H](O)c3ccccc3)[C@H]3C(=O)O[C@H](c4ccccc4)[C@H](c4ccccc4)N3[C@@H]2c2ccccc2OCCO)cc1", "z-score": -1.01},
      {"compound": "CC1=C2[C@@H](CCc3ccccc3)OB(O)C[C@@H]2n2c(=O)n(-c3ccccc3)c(=O)n2C1", "z-score": 1.65},
      {"compound": "CCOC(=O)C1=C[C@@H](CC)N(S(=O)(=O)c2ccc(C)cc2)[C@H]1c1ccccc1", "z-score": -1.81},
      {"compound": "COc1cc(C(O)C2C=CC3C(=O)N(c4ccccc4)C(=O)C3N2Nc2ccc(C#N)cc2)cc(OC)c1OC", "note": "(stereo unspecified)", "z-score": 0.162},
      {"compound": "COc1ccc(C#Cc2ccc3c(c2)[C@]2(C(=O)N3)[C@H](c3ccc(O)cc3)N3[C@H](c4ccccc4)[C@H](c4ccccc4)OC(=O)[C@H]3[C@@H]2C(=O)NC[C@H](O)c2ccccc2)cc1", "z-score": -1.05},
      {"compound": "COc1ccc(C#Cc2ccc3c(c2)[C@]2(C(=O)N3)[C@H](C(=O)NC[C@H](O)c3ccccc3)[C@H]3C(=O)O[C@H](c4ccccc4)[C@H](c4ccccc4)N3[C@@H]2c2ccc(OCCO)cc2)cc1", "z-score": -1.06},
      {"compound": "C=CCC(OC(C)=O)[C@@H]1[C@@H](N(Cc2cccc3ccccc23)C(=O)c2cccc3ccccc23)c2cc(OCCCO)ccc2N1C(=O)c1ccc2ccccc2n1", "note": "(stereo partly specified)", "z-score": -1.29},
      {"compound": "COC(=O)[C@@]1(Cc2ccccc2)[C@H]2c3cc(C(=O)N4CCCC4)n(Cc4ccc(C)o4)c3C[C@H]2CN1C(=O)c1ccccc1", "z-score": -1.11},
      {"compound": "CC(C)CNC(=O)[C@@H]1c2ccccc2C(=O)N(Cc2cc(C(F)(F)F)cc(C(F)(F)F)c2)[C@H]1c1ccc(CO)cc1", "z-score": -1.2},
      {"compound": "COC(=O)[C@@]1(Cc2ccc(OC)cc2)[C@H]2c3cc(C(=O)N(C)C)n(Cc4c(OC)[nH]cc(C)c4=O)c3C[C@H]2CN1C(=O)c1ccccc1", "z-score": -1.44},
      {"compound": "O=C1O[C@@H](c2ccccc2)[C@@H](c2ccccc2)N2[C@@H](c3ccc(OCCO)cc3)[C@]3(C(=O)Nc4ccc(C#CC5=CCCCC5)cc43)[C@@H](C(=O)O)[C@H]12", "z-score": 0.287},
      {"compound": "C=C[C@@H](COC(C)=O)N(Cc1ccccc1[N+](=O)[O-])S(=O)(=O)c1ccc(Br)cc1", "z-score": -0.43},
      {"compound": "COC(=O)[C@@]1(Cc2ccc(OC)cc2)[C@H]2c3cc(C(=O)N4CCCC4)n(CCc4c[nH]c5cc(F)ccc45)c3C[C@H]2CN1C(=O)c1ccccc1", "z-score": -1.66},
      {"compound": "COC(=O)c1ccc(C(O)C2C=CC3C(=O)N(c4ccccc4)C(=O)C3N2Nc2ccc(C#N)cc2)o1", "note": "(stereo unspecified)", "z-score": 0.229},
      {"compound": "COc1c(C)cc(-c2cc3c(c(-c4ccc(Oc5ccccc5)cc4)n2)[Si](C(C)C)(C(C)C)OC3)cc1C", "z-score": -0.898},
      {"compound": "COC(=O)[C@@]1(Cc2ccc(F)cc2)[C@H]2c3cc(C(=O)N(C)C)n(CCc4ccccn4)c3C[C@H]2CN1C(=O)c1ccccc1", "z-score": -1.21},
      {"compound": "COCC(=C=CC[C@H](O)c1ccc(OCCO)cc1)C[C@H](O)c1cc(Cl)cc(Cl)c1O", "z-score": -1.55},
      {"compound": "CC(C)(C)OC(=O)CC[C@]1(C(=O)N2CCCCC2)N=C(c2ccc(OCCCO)cc2)O[C@H]1c1ccccc1N=[N+]=[N-]", "z-score": -1.75},
      {"compound": "CC(C)C(O)C1C=CC2C(=O)N(c3ccccc3)C(=O)C2N1Nc1ccc(C#N)cc1", "note": "(stereo unspecified)", "z-score": 0.207}
    ]}
  ]
}
